Assay results from PMC4336329 (PLoS ONE, 2015).
The whole screen tested about 310,000 compounds, of which about 14,000 (4.5%) showed an effect of 50% or more. Effects have a minus sign here. The sample as a whole holds a higher share of strong results than the screen did.

Biological target: human ether-à-go-go-related gene (hERG) potassium channel (human, UniProt Q12809)
Assay: primary screen, population patch clamp on CHO cells stably expressing hERG; higher = less effect of the substance
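Further: peak tail current of the secondary pulse compared with the same well before compound.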

human ether-à-go-go-related gene (hERG) potassium channel, sequence (Q12809 whole entry, looked up): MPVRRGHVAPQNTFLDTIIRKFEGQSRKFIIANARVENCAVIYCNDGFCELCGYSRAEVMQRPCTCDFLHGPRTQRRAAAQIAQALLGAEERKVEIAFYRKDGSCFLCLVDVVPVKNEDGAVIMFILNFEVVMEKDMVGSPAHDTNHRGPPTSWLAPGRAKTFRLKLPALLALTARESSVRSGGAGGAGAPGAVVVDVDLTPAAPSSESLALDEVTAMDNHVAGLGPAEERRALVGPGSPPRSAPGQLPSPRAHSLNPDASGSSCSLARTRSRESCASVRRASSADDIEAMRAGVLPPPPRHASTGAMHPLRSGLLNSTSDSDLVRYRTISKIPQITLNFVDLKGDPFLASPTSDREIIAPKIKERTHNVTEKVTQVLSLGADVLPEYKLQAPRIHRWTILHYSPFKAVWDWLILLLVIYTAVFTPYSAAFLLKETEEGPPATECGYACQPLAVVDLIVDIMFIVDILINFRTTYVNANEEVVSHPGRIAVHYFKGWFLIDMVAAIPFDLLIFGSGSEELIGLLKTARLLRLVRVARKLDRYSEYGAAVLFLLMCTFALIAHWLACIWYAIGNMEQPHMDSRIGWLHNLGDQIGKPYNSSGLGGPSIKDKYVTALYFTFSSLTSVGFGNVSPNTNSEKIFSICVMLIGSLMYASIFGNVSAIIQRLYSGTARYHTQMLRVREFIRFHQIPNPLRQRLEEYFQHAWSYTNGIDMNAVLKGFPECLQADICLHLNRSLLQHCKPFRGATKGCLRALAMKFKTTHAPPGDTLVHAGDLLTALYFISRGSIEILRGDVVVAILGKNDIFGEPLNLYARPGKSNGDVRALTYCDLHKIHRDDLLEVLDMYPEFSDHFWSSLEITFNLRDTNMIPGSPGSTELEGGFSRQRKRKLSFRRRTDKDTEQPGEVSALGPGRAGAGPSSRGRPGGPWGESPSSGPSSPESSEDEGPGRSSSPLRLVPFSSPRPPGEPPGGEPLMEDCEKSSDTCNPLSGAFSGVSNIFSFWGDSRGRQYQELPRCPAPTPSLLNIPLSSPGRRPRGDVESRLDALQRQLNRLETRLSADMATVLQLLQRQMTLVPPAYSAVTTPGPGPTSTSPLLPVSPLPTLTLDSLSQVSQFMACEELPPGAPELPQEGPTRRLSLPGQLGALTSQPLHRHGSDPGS

| SMILES | hERG current change (%, negative = inhibition) at 10uM |
| --- | --- |
| Cn1c(=S)c2[nH]c(SCCN3CCCC3)nc2n(C)c1=O | 10.5% |
| COc1cccc(NC(=O)CN(C)C(C)C(=O)Nc2ccc(C(C)=O)cc2)c1 (stereo not drawn) | -22.9% |
| O=C(CN(CCc1ccccc1)C(=O)Cn1nnc(-c2cccs2)n1)NCc1ccco1 | -38.7% |
| CCCc1nc(N)c(C#N)c(-c2ccco2)c1CC | 14.3% |
| CCS(=O)(=O)NCC(c1cccnc1)N1CCN(c2ccc(OC)cc2)CC1 (stereo not drawn) | -11.3% |
| COc1ccc(NC(=O)CN2CCC(C(N)=O)(N3CCCCC3)CC2)cc1 | 0.362% |
| COc1cc2cc(CN(Cc3cccnc3)C(=O)NCc3ccccc3)c(=O)[nH]c2cc1OC | -12.6% |
| Cc1ccc2cc(CCNC(=O)c3ccc4c(c3)OCO4)c(=O)[nH]c2c1C | 4.17% |
| Cc1ccc(CNC(=O)C23CN(Cc4ccccc4)CC2C(c2ccc([N+](=O)[O-])cc2)=NO3)o1 (stereo not drawn) | -49.6% |
| Cc1ccc(S(=O)(=O)CCc2nc3ccccc3[nH]2)cc1 | -17.6% |
| C=CCn1c(SCn2nnc3ccccc3c2=O)nnc1-c1ccc(Cl)cc1 | -61.2% |
| COc1cccc(CC2(CO)CCN(S(=O)(=O)c3ccc(OC)cc3OC)CC2)c1 | -10.7% |
| Clc1ccc(SCCOCCN2CCOCC2)cc1.O=C(O)C(=O)O | 1.54% |
| O=C1CN=C(c2ccccc2)c2ccccc2N1 | 8.11% |
| CC(=O)Nc1ccc(S(=O)(=O)N2CCN(S(=O)(=O)c3ccccc3)CC2)cc1 | 11.7% |
| CCNC(=O)NS(=O)(=O)c1cnccc1Nc1cccc(Cl)c1 | 25.1% |
| CCOC(=O)C1CCN(C(=O)/C=C/c2ccccc2)CC1 | -16.8% |
| CCOC(=O)c1sc2nc(CSc3ccccc3)nc(N3CCC(C(N)=O)CC3)c2c1C | 17.5% |
| CCOC(=O)c1ccc(N=c2sc(C(=O)OC)cc(=O)n2CCCN2CCOCC2)cc1.Cl | -16.9% |
| CCOc1ccc(CN(CCO)CCO)cc1[N+](=O)[O-].Cl | -62.9% |
| Cc1nnc2ccc(-c3cccc(NS(C)(=O)=O)c3)nn12 | -17.1% |
| CCCCNC(=O)c1sc2ncnc(N3CCc4ccccc4C3)c2c1C | -50.5% |

| SMILES | hERG current change (%, negative = inhibition) at 10uM |
| --- | --- |
| COc1ccc(S(=O)(=O)N(Cc2cccnc2)Cc2cc3ccccc3[nH]c2=O)cc1 | -18.6% |
| CCOc1cccc(-c2nn3c(-c4ccco4)nnc3s2)c1 | -49.4% |
| O=C(CSc1nc(O)cc(=O)[nH]1)C1CC1 | 7.82% |
| O=C(CSc1nnc(-c2cccnc2)n1-c1ccc(F)cc1)NCc1ccc2c(c1)OCO2 | -72.5% |
| O=C(COC(=O)c1cc([N+](=O)[O-])ccc1N1CCOCC1)NCc1ccc(F)cc1 | -53.7% |
| Cc1ccc(C)c(CN2CCCN(C(=O)Cn3ncc4c3-c3ccccc3OC4)C2)c1 | -2.82% |
| CCc1nnc(NS(=O)(=O)c2ccc(N=Cc3c(C)[nH]n(-c4ccc(Cl)cc4)c3=O)cc2)s1 | 17.7% |
| O=C(O)c1ccccc1OC(C(=O)Nc1cc(Cl)cc(Cl)c1)c1ccccc1 (stereo not drawn) | 13.5% |
| CCN1CCCC1CNC(=O)CN1C(=O)COc2ccc(C)cc21 (stereo not drawn) | -12.4% |
| CCN1CCN(S(=O)(=O)c2ccc(Cl)c(C(=O)N(C)Cc3cccc(Cl)c3Cl)c2)CC1 | -61.3% |
| O=C1c2ccccc2NC(c2ccc(F)cc2)N1Cc1ccccc1 (stereo not drawn) | -9.65% |
| COc1ccc(/C=C(\NC(=O)c2ccc(C)cc2)C(=O)NCCCn2ccnc2)cc1 | -86.4% |
| CCc1ccc2oc(=O)cc(CN3CCN(CCO)CC3)c2c1 | -14.9% |
| COc1ccc(CN(C)CC2CCCN(CCc3ccc(F)cc3)C2)c(OC)c1OC (stereo not drawn) | -74.8% |
| COc1ccc(C)cc1NC(=O)c1cc(S(=O)(=O)N2CCCCC2)ccc1N1CCOCC1 | -39.2% |
| Clc1cccc(CN2CCc3c([nH]c4ccccc34)C2)c1Cl | -8.21% |
| Cc1ccc(CS(=O)Cc2ccc(C(=O)NCCc3ccccc3)o2)cc1 (stereo not drawn) | -7.62% |
| Cc1ccc(C2C(C(=O)c3cc4ccccc4o3)=C(O)C(=O)N2c2cc(C)on2)cc1 (stereo not drawn) | 19.3% |
| COc1ccc(N2CCN(c3nc(-c4cccs4)nc4ccccc34)CC2)cc1 | 14.4% |
| CCOC(=O)c1ccc(NS(=O)(=O)c2c(C)nc3sccn3c2=O)cc1 | 1.63% |
| OCCN(Cc1ccccc1)Cc1ccc(F)c(F)c1 | -14.9% |
| CCCCCCCCNC(=O)c1cnccn1 | -7.1% |

| SMILES | hERG current change (%, negative = inhibition) at 10uM |
| --- | --- |
| Cc1ccc2c(c1)C1CN(C)CCC1N2C(=S)Nc1ccc(Cl)cc1Cl (stereo not drawn) | -34.2% |
| CCS(=O)(=O)N1CCC(C(=O)N2CCC3(CC2)OCCO3)CC1 | 6.65% |
| NC(=O)CSc1oc(-c2ccc(F)cc2)nc1S(=O)(=O)c1ccccc1 | -8.24% |
| CCOC(=O)CN1C(=O)N[C@@H](c2cccc(C(F)(F)F)c2)C(C(C)=O)=C1C | 11.8% |
| Cc1cccc2c1Sc1ccccc1CC2=O | 0.0655% |
| O=C(Nc1cc(S(=O)(=O)N2CCOCC2)ccc1N1CCCCC1)c1ccc(Cl)cc1 | -1.07% |
| COc1ccccc1CNC(=O)C1(C)Oc2cccnc2NC1=O (stereo not drawn) | 9.69% |
| CC(Cc1ccccc1)NC(=O)/C=C/c1ccc(Cl)cc1 (stereo not drawn) | -11.7% |
| CN1CCN(C(=O)CCN2C(=O)/C(=C/c3cccc(Br)c3)SC2=S)CC1 | 11.4% |
| CCOc1ccc(/C=N/NC(=O)c2ccc(Cn3cc([N+](=O)[O-])cn3)o2)cc1 | -31.4% |
| CC1CCCC(NC(=O)CCC(=O)NCc2ccccc2)C1C (stereo not drawn) | 11.5% |
| C/C(=N\Nc1ccccn1)c1ccc(C(C)C)cc1 | 23.7% |
| COc1ccc2c(c1)c1c3n2CCN(C)C3=NCC1.Cl | -67.7% |
| Cc1ccccc1C(=O)N1CCC(C(=O)Nc2ccc3c(c2)OCCO3)CC1 | 5.7% |
| O=C(NC1CCCCC1)c1ccc(S(=O)(=O)c2ccccc2Cl)c([N+](=O)[O-])c1 | 1.94% |
| Cc1occc1-c1nnc(SCC(=O)NCc2cccs2)n1-c1ccc(F)cc1 | -60.2% |
| Cc1nc2cc(F)ccc2n1C1CCN(Cc2nnnn2CCc2ccccc2)CC1.Cl | -65.7% |
| O=C(NCCc1cn2ccccc2n1)c1cc(COc2c(F)cccc2F)on1 | -64.9% |
| O=C(CSc1nnc2ccc(-c3cccnc3)nn12)Nc1ccc(F)cc1F | -64.9% |
| CN(Cc1ccccc1)C(=O)COC(=O)c1ccc(S(=O)(=O)N(C)C)cc1 | -2.9% |
| CN(C)S(=O)(=O)N1CCN(CC(=O)Nc2ccc(F)cc2)CC1 | -69.7% |
| CC1CCC(NC(=O)C(Cc2ccccc2)n2cccc2)CC1 (stereo not drawn) | -14.9% |

| SMILES | hERG current change (%, negative = inhibition) at 10uM |
| --- | --- |
| CCOCCCNC(=O)C1CCN(c2cc(C)nc3c(-c4ccc(OC)c(OC)c4)c(C)nn23)CC1 | -7.5% |
| COc1ccc(N2CCN(C(=O)CSc3ccc([N+](=O)[O-])cc3)CC2)cc1 | -68.4% |
| CC(=O)NN1C(=O)c2ccccc2NC1c1ccc([N+](=O)[O-])o1 (stereo not drawn) | 8.22% |
| Cc1ccc(NC(=O)CSCC(=O)Nc2cc(Cl)ccc2N2CCN(C)CC2)cc1 | -53.1% |
| Cc1[nH]n(-c2ccccc2)c(=O)c1N=Nc1ccc(C(=O)O)cc1 | 25.7% |
| O=C(NN1C(=O)c2ccccc2NC1c1ccoc1)c1ccc([N+](=O)[O-])cc1 (stereo not drawn) | -41.8% |
| COc1ccc(CNC(=O)CN2CCN(c3ccccc3O)CC2)cc1OC | 12.6% |
| Cl.OC(CNCc1ccc(-c2ccccc2)cc1)c1ccccc1 (stereo not drawn) | -16.1% |
| O=C(CN(Cc1ccc2c(c1)OCO2)C(=O)CNS(=O)(=O)c1ccccc1)NCc1ccco1 | -22% |
| COCCCn1c(C(=O)N2CCOCC2)cc2c(=O)n3cccc(C)c3nc21 | -11.4% |
| O=C(NNS(=O)(=O)c1ccccc1)C(O)(c1ccccc1)c1ccccc1 | 7.23% |
| NC(=O)c1ccc(C(F)(F)F)n(Cc2c(Cl)cccc2Cl)c1=O | 25.1% |
| Cn1cc(C2=C(c3ccc(Cl)cc3Cl)C(=O)NC2=O)c2ccccc21 | 33% |
| CC(C)CCNC(=O)C12CN(Cc3ccccc3)CC1C(c1cccc([N+](=O)[O-])c1)=NO2 (stereo not drawn) | -32.9% |
| C/C(=N\NC(=O)c1ccccc1O)C1C(=O)c2ccccc2C1=O | -0.25% |
| CC(C)(C)NCC(O)COc1cccc2[nH]c(=O)[nH]c12.Cl (stereo not drawn) | 7.11% |
| CCn1cc([C@@H]2C[C@H]3CN(Cc4cccc(Cl)c4)C(=O)[C@]34CCCN24)c(C)n1 | -41.7% |
| N#CCSc1nc2ccccc2c(=O)n1CCCC(=O)NCc1ccco1 | -33.7% |
| CC(C)N1CCC(N2CCN(C/C=C/c3ccc(F)cc3)CC2CCO)CC1 (stereo not drawn) | -6.87% |
| CCc1ccc(Nc2nc(C)cc(C)n2)cc1.Cl | -1.21% |
| Cc1ccc(C)c(S(=O)(=O)N2CCN(CC(=O)Nc3cc(C)on3)CC2)c1 | -12.6% |
